Experimental data taken from PubChem BioAssay AID602292 (National Center for Advancing Translational Sciences (NCATS), 2012).
The campaign covered roughly 1,300 compounds. About 380 (29%) were called active. Inconclusive results (about 37%) are left out. Calls come from the whole dose curve; as a rule, active = well fitted inhibition curve with a large enough effect; inconclusive = small, poorly fitted or top-dose-only effect; inactive = flat fitted curve, though single readings scatter. Some of the results follow. Entries that show only a call come without a potency.
Note: nearly all actives have a fitted effect of over 80% in size.
Potency is the fitted concentration of half-maximal effect.

These compounds were tested against Thyrotropin receptor (Homo sapiens) (UniProt P16473) (assay: qHTS for antagonists of the Thyroid Stimulation Hormone Receptor: Hit Validation in Primary Screen). Details: TSHR-expressing cells, cAMP antagonist mode; series mostly up to 58 µM.
Thyrotropin receptor (Homo sapiens), sequence (P16473 whole entry, looked up): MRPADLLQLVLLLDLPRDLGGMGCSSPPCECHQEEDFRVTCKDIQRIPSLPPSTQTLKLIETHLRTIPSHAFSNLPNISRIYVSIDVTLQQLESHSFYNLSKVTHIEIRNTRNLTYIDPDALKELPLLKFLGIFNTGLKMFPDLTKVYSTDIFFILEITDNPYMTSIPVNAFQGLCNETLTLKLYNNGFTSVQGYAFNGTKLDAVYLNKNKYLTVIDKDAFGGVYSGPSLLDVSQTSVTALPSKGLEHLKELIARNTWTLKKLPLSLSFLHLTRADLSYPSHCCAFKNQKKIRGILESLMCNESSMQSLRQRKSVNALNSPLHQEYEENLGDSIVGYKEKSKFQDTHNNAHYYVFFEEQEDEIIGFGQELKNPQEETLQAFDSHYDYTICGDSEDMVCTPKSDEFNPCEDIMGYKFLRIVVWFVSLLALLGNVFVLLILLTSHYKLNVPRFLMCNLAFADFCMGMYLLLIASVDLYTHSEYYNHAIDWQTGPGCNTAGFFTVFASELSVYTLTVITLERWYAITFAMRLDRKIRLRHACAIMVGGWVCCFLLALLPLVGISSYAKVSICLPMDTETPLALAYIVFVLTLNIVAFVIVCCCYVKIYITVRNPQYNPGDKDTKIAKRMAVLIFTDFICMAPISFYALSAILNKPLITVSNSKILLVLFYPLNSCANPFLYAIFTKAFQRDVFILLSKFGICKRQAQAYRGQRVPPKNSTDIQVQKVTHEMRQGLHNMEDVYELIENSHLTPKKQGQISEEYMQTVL
How it was run: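 TSHR-expressing cells were pretreated with compound, then stimulated with TSH at EC80 (4nM final) for 2 hours at 37 deg C. Cellular cAMP measured by competitive HTRF (anti-cAMP cryptate, cAMP-d2) after 30 min at room temperature.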
For O=S(=O)(C/C(=C/CO)S(=O)(=O)c1ccccc1)c1ccccc1, the Potency was “inactive”.
Cc1ccc(S(=O)(=O)/N=C2\C=C(Nc3cccc(C(=O)O)c3)C(=O)c3ccccc32)c(C)c1 was tested, and the Potency was 30.1 µM (active).
O=[N+]([O-])c1ccc(N=Nc2c(Cl)cc(O)cc2Cl)cc1 was tested, and the Potency was 1.51 µM (active).
For CN(C)c1nc(=S)nc(NCc2ccccc2)[nH]1, the Potency was “inactive”.
For COc1ccc(-c2ccc(SCc3ccccn3)nn2)cc1OC, the Potency was “inactive”.
COc1ccc(S(=O)(=O)NCCc2cn3nc(C)c(C)nc3n2)cc1F was tested, and the Potency was “inactive”.
With Cc1[nH]n(-c2ccccc2)c(=O)c1N=Nc1c(O)cc(S(=O)(=O)N(C)C)c2ccccc12 the Potency was 8.49 µM (active).
COc1ccc(NC(=O)Cn2nnc(C(=O)NCc3cccs3)c2N)c(OC)c1 was tested, and the Potency was “inactive”.
CC(=O)N1c2ccc(S(=O)(=O)NCCC(=O)Nc3ccccc3C)cc2CC1C (stereo unspecified) was tested, and the Potency was “inactive”.
With CC1(C)CC(O)CC(C)(C)N1CC(O)COCc1ccccc1 (stereo unspecified) the Potency was “inactive”.
With CC1Cc2ccccc2N1C(=O)COC(=O)/C=C/c1cccc(F)c1 (stereo unspecified) the Potency was 30.1 µM (active).
CS(=O)c1ccc(-n2c(=O)n(Cc3ccccc3)c(=O)c3[nH]cnc32)cc1 (stereo unspecified) was tested, and the Potency was “inactive”.
With Cc1onc(-c2ccccc2)c1NC(=O)N(Cc1ccccc1)C(C)C the Potency was “inactive”.
In the case of Cc1nn(Cc2ccc(Cl)cc2)c(C)c1NC(=O)c1noc2c1CCc1ccccc1-2, the Potency is reported as 16.9 µM (active).
In the case of COc1cccc(OC)c1C(=O)Nc1ccc2c(c1)N(S(=O)(=O)c1cccs1)CCC2, the Potency is reported as “inactive”.
For Cc1ccc(-c2cnc(C3CC3)o2)cc1S(=O)(=O)Nc1ccccc1, the Potency was 30.1 µM (active).
For Clc1c(CSc2nc3ccccc3o2)nc2ccccn12, the Potency was 23.9 µM (active).
For CCC(=O)OCCNc1cc(Sc2nccn2C)c2nonc2c1[N+](=O)[O-], the Potency was 19 µM (active).
With O=C1CSc2nc3ccccc3n21 the Potency was “inactive”.
With CN(CC(=O)Nc1ccccc1C(F)(F)F)Cc1c(O)ccc2ccccc12 the Potency was “inactive”.
CN1/C(=C/C(=O)c2nc(S(C)(=O)=O)ncc2Cl)C(C)(C)c2ccccc21 was tested, and the Potency was 21.3 µM (active).
For CCc1nnc(NS(=O)(=O)c2ccc(NC(=O)COc3ccc4ccccc4c3)cc2)s1, the Potency was “inactive”.
For CCCNc1c(NS(=O)(=O)c2ccc(Br)cc2)c(=O)oc2ccccc12, the Potency was “inactive”.
In the case of CC(=O)c1ccc(N(C(=O)CNC(=O)c2ccco2)C(C(=O)NC2CCCC2)c2ccncc2)cc1 (stereo unspecified), the Potency is reported as “inactive”.
For CCOC(=O)COc1ccc(Br)cc1/C=C/c1[nH]c(=O)[nH]c(=O)c1[N+](=O)[O-], the Potency was 23.9 µM (active).
With N#CC1=C(N)NC(SCc2ccc(Br)cc2)=C(C#N)C12CCCCC2 the Potency was 23.9 µM (active).
In the case of COc1cc(C(C(=O)NCc2ccccc2)N(C(=O)c2snc(C(N)=O)c2N)C2CCCC2)cc(OC)c1OC (stereo unspecified), the Potency is reported as “inactive”.
Nc1c(C(=O)NCc2ccc3c(c2)OCO3)nnn1CC(=O)Nc1ccc(Br)cc1 was tested, and the Potency was “inactive”.
In the case of Cc1ccc(O)c(N=Cc2cc(Cc3ccccc3)cc([N+](=O)[O-])c2O)c1, the Potency is reported as 16.9 µM (active).
For Cc1nn(S(=O)(=O)c2ccc(F)cc2)c(C)c1S(=O)(=O)N1CCOCC1, the Potency was “inactive”.
With O=C1C=C(c2ccc(Cl)c(C(F)(F)F)c2)C[C@@H](c2ccc(F)cc2)C1 the Potency was “inactive”.
In the case of Cc1nc2ccc(C(=O)Nc3ccc4nc[nH]c4c3)cc2[nH]1, the Potency is reported as “inactive”.
For COc1ccc2[nH]c3c(NCCC4=CCCCC4)ncnc3c2c1, the Potency was 4.78 µM (active).
O=C(Nc1ccc(Cl)cc1)c1cc2c(cc1O)[nH]c1ccccc12 was tested, and the Potency was 3.01 µM (active).
For Cc1ccccc1C(=O)N1CCN(c2ccc(NC(=S)NC(=O)c3ccco3)cc2)CC1, the Potency was 21.3 µM (active).
COc1cccc(CNC(=O)CCCC(=O)NC(C)CCc2ccccc2)c1 (stereo unspecified) was tested, and the Potency was “inactive”.
For CC[n+]1c(/C=C/c2ccc(N(C)C)cc2)ccc2ccccc21, the Potency was 26.9 µM (active).
COc1ccc(CCNc2ncnc3c2[nH]c2cc(OC)c(OC)cc23)cc1OC was tested, and the Potency was “inactive”.
CC(Sc1nn(-c2ccc(F)cc2)c(=S)s1)C(=O)c1c(N)n(C)c(=O)n(C)c1=O (stereo unspecified) was tested, and the Potency was 37.9 µM (active).
In the case of O=C(Nc1ccccc1C(=O)N1CCN(c2cccc(Cl)c2)CC1)C1=CSCCO1, the Potency is reported as “inactive”.
For Cc1ccc(-c2ccc(/C=N/N=C3/NC(=O)C(CC(=O)O)S3)o2)c([N+](=O)[O-])c1 (stereo unspecified), the Potency was “inactive”.
O=C(CNC(=O)c1ccco1)OCC(=O)c1ccccc1 was tested, and the Potency was “inactive”.
With CN(c1ccccc1)S(=O)(=O)c1ccc(NC(=O)c2nc(S(C)(=O)=O)ncc2Cl)cc1 the Potency was 21.3 µM (active).
In the case of Cc1cccc(/C=C/C(=O)c2cc(Br)ccc(=O)c2O)c1, the Potency is reported as 15.1 µM (active).
In the case of CCCc1ccc(-c2c(C)sc(NC(=O)c3ccnn3C)c2C#N)cc1, the Potency is reported as 23.9 µM (active).
For Cc1ccc(CCNC(=O)C2CC(c3cc(C(F)(F)F)cc(C(F)(F)F)c3)=NO2)cc1 (stereo unspecified), the Potency was “inactive”.
For N#C/C(=N\Nc1cccc([N+](=O)[O-])c1)C(=O)c1ccc(Br)cc1, the Potency was 15.1 µM (active).
CS(=O)(=O)N1CCc2cc(C(=O)Nc3ccc(COCC(F)(F)F)cc3)ccc21 was tested, and the Potency was “inactive”.
In the case of CS(=O)(=O)c1ccc(N2CCN(c3ccccn3)CC2)c([N+](=O)[O-])c1, the Potency is reported as “inactive”.
For O=S(=O)(Nc1ccc2cn[nH]c2c1)c1cc(Br)ccc1Br, the Potency was 21.3 µM (active).
With Cc1ccccc1CS(=O)(=O)c1nnc([C@H](Cc2ccccc2)NC(=O)OC(C)(C)C)o1 the Potency was 37.9 µM (active).
For CCOC(=O)c1c(NC(=O)CN2C(=O)NC(C)(c3ccc(OC(F)F)cc3)C2=O)sc(C)c1C (stereo unspecified), the Potency was “inactive”.
CN(C)c1ccc(/C=C/c2cc[n+](C)cc2)cc1 was tested, and the Potency was 37.9 µM (active).
For COc1ccc(NS(=O)(=O)c2cc(NC(=O)/C=C/c3cc(OC)ccc3OC)ccc2N2CCCCC2)cc1, the Potency was “inactive”.
For CC(C)(C)OC(=O)N1CCC(CC2CC(c3cccc(Br)c3)=NO2)(C(=O)NCC2CCCCC2)CC1 (stereo unspecified), the Potency was “inactive”.
With COc1ccc(NC(=O)CCNS(=O)(=O)c2ccc3c(c2)CC(C)N3C(C)=O)cc1 (stereo unspecified) the Potency was “inactive”.
O=C(COc1ccc(Cl)cc1)Nc1nc(-c2cccs2)cs1 was tested, and the Potency was 23.9 µM (active).
Cc1cc(NC(=O)c2cc(-c3ccco3)on2)nn1Cc1ccc(Cl)cc1 was tested, and the Potency was 30.1 µM (active).
Nc1ccn(Cc2ccccc2F)n1 was tested, and the Potency was “inactive”.
In the case of COc1ccc2nc(NC(=O)c3ccccc3[N+](=O)[O-])sc2c1, the Potency is reported as “inactive”.
In the case of Cc1ccc(Sc2ncccc2NC(=O)c2ccccc2Cl)cc1, the Potency is reported as “inactive”.
For CCOc1ccccc1N1CCN(C(=O)CCCN2C(=O)c3cccc4cccc(c34)C2=O)CC1, the Potency was 30.1 µM (active).
CCCCNC(=O)c1sc(=S)n2c1[nH]c(=O)c1ccccc12 was tested, and the Potency was 4.78 µM (active).
For CCN(CC)c1ccc2nc3ccccc3[n+](CC)c2c1, the Potency was 13.5 µM (active).
With Cc1ccnc(OC(C(=O)O)C(OCCc2ccccc2)(c2ccccc2)c2ccccc2)n1 (stereo unspecified) the Potency was “inactive”.
For CCN(c1ccccc1)S(=O)(=O)c1ccc(C(=O)N(CCCN(C)C)c2nc3cc4c(cc3s2)OCO4)cc1, the Potency was “inactive”.
For Cc1ccc(S(=O)(=O)N2CCN(C(=O)Cc3ccsc3)CC2)c(C)c1, the Potency was “inactive”.
For COC(=O)c1ccc(COc2cc(O)c3c(c2)OC(C)(C)CC3=O)cc1, the Potency was 30.1 µM (active).
In the case of O=C(c1ccc2c(=O)n(Cc3ccc4c(c3)OCO4)c(=S)[nH]c2c1)N1CCCCC1, the Potency is reported as “inactive”.
With CC1CCCC(N2CCN(S(=O)(=O)c3ccccc3)CC2)C1 (stereo unspecified) the Potency was “inactive”.
In the case of O=C(Nn1cnnc1)C(c1ccccc1)c1ccccc1, the Potency is reported as “inactive”.
For COc1ccc(OC)c(C2=NOC(C(=O)NCC3CCCO3)C2)c1 (stereo unspecified), the Potency was “inactive”.
With O=C(Nc1ccccc1Cl)/C(Cl)=C(\Cl)S(=O)c1ccccc1 (stereo unspecified) the Potency was 26.9 µM (active).
For C=CS(=O)(=O)c1sc(Cl)c(N2CCOCC2)c1[N+](=O)[O-], the Potency was 26.9 µM (active).
CCCCn1c(NC(=O)c2ccccc2Cl)c(C#N)c2nc3ccccc3nc21 was tested, and the Potency was 15.1 µM (active).
In the case of O=c1cc(C(F)(F)F)[nH]c2c(C(F)(F)F)cccc12, the Potency is reported as 2.39 µM (active).
For CSC1=NSC2=NC(=O)/C(=C\c3coc4ccccc4c3=O)C(=N)N12, the Potency was 2.69 µM (active).
Nc1nc2nc(-c3ccccc3)cc(C(F)(F)F)c2s1 was tested, and the Potency was “inactive”.
With O=C(Nc1nc(-c2cccs2)cs1)c1cccc(S(=O)(=O)N2CCCCCC2)c1 the Potency was “inactive”.
With COc1ccc(-c2sc3ccc(N4CCOCC4)cc3c2C#CCO)cc1 the Potency was 19 µM (active).
For Cc1cccc(NC(=O)C2CCN(S(=O)(=O)c3ccc4c(c3)NC(=O)CO4)CC2)c1, the Potency was “inactive”.
CCCCCc1c2c(cc(O)c1C(=O)O)OC(=O)c1c(cc(OC)cc1C(=O)CCCC)O2 was tested, and the Potency was 33.8 µM (active).
For Clc1ccc2c(c1)-c1nnc(Br)n1-c1ccccc1S2, the Potency was 26.9 µM (active).
Cc1ccc2c(c1)[nH]c1c(N3CCN(Cc4ccccc4)CC3)ncnc12 was tested, and the Potency was 30.1 µM (active).
With O=c1[nH]cccc1-c1nc2ccccc2n1Cc1ccc(F)cc1 the Potency was “inactive”.
CC(C)NC(=O)COc1coc(CN2CCN(c3ccccc3F)CC2)cc1=O was tested, and the Potency was “inactive”.
CC(=O)N1c2ccc(S(=O)(=O)N3CCC(C(=O)NC(C)c4ccccc4)CC3)cc2CC1C (stereo unspecified) was tested, and the Potency was “inactive”.
With COc1ccc(-n2nnnc2SCC(=O)NC2CCCC2)cc1OC the Potency was “inactive”.
For O=C(Nc1nc2ccc(F)cc2s1)C1CCN(S(=O)(=O)c2cc([N+](=O)[O-])ccc2Cl)CC1, the Potency was 19 µM (active).
With Cc1ccccc1NC(=O)C1C2CCCCC21 (stereo unspecified) the Potency was “inactive”.
For CCOCCCNC(=O)C(NC(=O)c1ccc(=O)[nH]c1)c1ccc(Cl)cc1 (stereo unspecified), the Potency was “inactive”.
In the case of CCN(c1ccccc1)S(=O)(=O)c1ccc(NCC2COc3ccccc3O2)nc1 (stereo unspecified), the Potency is reported as “inactive”.
CNc1c(NC(=O)c2ccc3c(c2)OCO3)c(=O)oc2ccccc12 was tested, and the Potency was “inactive”.
CS(=O)(=O)N(CC(=O)N1CCOCC1)c1cccc(F)c1 was tested, and the Potency was “inactive”.
In the case of CS(=O)(=O)Cc1ccc(C(=O)Nc2cccc(-c3nc4ccccc4[nH]3)c2)cc1, the Potency is reported as “inactive”.
In the case of Cc1ccc(S(=O)(=O)Oc2ccc(/C=C(/NC(=O)c3ccccc3)C(=O)Nc3ccccc3)cc2)cc1, the Potency is reported as “inactive”.
For CC(C)N(C(=O)Cn1c(-c2cccnc2)ccc(C#N)c1=O)C(C)C, the Potency was “inactive”.
In the case of Cc1cc(C(=O)COC(=O)c2ccc(O)cc2O)c(C)n1-c1ccccc1, the Potency is reported as 23.9 µM (active).
With Cc1ccc(NS(=O)(=O)c2cc(C(=O)Nc3cccc([N+](=O)[O-])c3)ccc2C)cc1 the Potency was 21.3 µM (active).
With CCOc1ccc(C2NC(=O)c3ccccc3O2)cc1OC (stereo unspecified) the Potency was “inactive”.
In the case of COc1cccc(/C=N/NC(=O)C(=O)N2CCCC2)c1O, the Potency is reported as “inactive”.
